Source: the supplement of paper PMC10849652
The full data set covers some 8,800 targets. This sample favours those with a hit. About 0.5% of all pairs of compound and target were hits.

What was measured:
Assay in all cases: log2 fold change, soluble protein after heating vs DMSO (PISA); higher = thermal stabilisation; K562 lysate, 10 uM; active = over 0.2 and 3.5 SD of the protein, either way, in both replicates (recomputed)
[1] = compound: C1=CC=C(C=C1)[C@H](COC2=CC3=C(C=C2)NC(=O)N3)NC(=O)C4=CC=CN(C4=O)CC5=CC(=C(C=C5)F)F
Summary of the method: (§1)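 Values give the log-two fold change in thermal stability against solvent controls, from duplicates. Crude K562 extract at 1 mg/mL protein, made by dounce homogenisation in PBS pH 7.4 with 1 mM MgCl2, was treated with 10 μM compound for 30 min. After 3 min heating across 48°C-58°C, aliquots were pooled, adjusted to 0.5% NP-40 at 4°C and centrifuged at 21,000xg for 90 min. The supernatant was measured by TMTpro 16plex LC-MS/MS with channel sums equalised.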

[2] = compound: CC1=C(SC2=C1C(=N[C@H](C3=NN=C(N32)C)CC(=O)N)C4=CC=C(C=C4)Cl)C
Summary of the method: as §1

[3] = compound: CC1=C2C(=CC=C1)N=C(N(C2=O)C3=CC=CC=C3C)CN4C=NC5=C(N=CN=C54)N
Summary of the method: as §1

[4] = compound: Cc1sc2c(c1C)C(c1ccc(Cl)cc1)=N[C@@H](CC(=O)OC(C)(C)C)c1nnc(C)n1-2
Summary of the method: as §1

[5] = compound: c1ccc([C@@H]2C[C@H]2NC2CCNCC2)cc1
Summary of the method: as §1

Measured: log2 fold change

CDK2 (UniProt P24941)
inactive: [1] 0.006 | [2] 0.004 | [3] -0.039 | [4] 0.076 | [5] -0.028

CELF2 isoform 3 (UniProt O95319)
Sequence of UniProt O95319 (O95319 whole entry, looked up): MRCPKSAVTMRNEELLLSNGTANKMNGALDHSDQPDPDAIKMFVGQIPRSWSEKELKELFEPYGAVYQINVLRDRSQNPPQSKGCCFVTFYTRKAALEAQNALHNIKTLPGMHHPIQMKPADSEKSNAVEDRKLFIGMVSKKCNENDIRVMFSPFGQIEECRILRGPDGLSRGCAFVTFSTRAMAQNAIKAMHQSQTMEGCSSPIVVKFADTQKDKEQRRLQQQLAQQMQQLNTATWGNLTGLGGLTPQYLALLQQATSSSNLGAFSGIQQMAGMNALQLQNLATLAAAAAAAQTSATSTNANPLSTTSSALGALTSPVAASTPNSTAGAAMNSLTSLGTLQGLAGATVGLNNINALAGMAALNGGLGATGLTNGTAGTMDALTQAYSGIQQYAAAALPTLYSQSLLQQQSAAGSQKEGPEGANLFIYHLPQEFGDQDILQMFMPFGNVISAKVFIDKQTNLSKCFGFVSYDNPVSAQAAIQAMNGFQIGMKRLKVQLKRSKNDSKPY
inactive: [1] -0.009 | [2] -0.012 | [3] 0.005 | [4] 0.012 | [5] 0.08

BCKDK (UniProt O14874)
inactive: [1] -0.036 | [2] -0.007 | [3] -0.037 | [4] 0.016 | [5] 0.012

C8orf37 (UniProt Q96NL8)
Sequence of UniProt Q96NL8 (Q96NL8 whole entry, looked up): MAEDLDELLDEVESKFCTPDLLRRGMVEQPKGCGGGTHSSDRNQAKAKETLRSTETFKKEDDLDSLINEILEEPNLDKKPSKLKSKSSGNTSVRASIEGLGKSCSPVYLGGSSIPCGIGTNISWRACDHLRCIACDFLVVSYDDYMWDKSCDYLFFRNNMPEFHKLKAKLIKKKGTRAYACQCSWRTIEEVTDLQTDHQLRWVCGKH
inactive: [1] 0.072 | [2] -0.08 | [3] -0.094 | [4] -0.008 | [5] 0.141

CCDC186 (UniProt Q7Z3E2)
Sequence of UniProt Q7Z3E2 (Q7Z3E2 whole entry, looked up): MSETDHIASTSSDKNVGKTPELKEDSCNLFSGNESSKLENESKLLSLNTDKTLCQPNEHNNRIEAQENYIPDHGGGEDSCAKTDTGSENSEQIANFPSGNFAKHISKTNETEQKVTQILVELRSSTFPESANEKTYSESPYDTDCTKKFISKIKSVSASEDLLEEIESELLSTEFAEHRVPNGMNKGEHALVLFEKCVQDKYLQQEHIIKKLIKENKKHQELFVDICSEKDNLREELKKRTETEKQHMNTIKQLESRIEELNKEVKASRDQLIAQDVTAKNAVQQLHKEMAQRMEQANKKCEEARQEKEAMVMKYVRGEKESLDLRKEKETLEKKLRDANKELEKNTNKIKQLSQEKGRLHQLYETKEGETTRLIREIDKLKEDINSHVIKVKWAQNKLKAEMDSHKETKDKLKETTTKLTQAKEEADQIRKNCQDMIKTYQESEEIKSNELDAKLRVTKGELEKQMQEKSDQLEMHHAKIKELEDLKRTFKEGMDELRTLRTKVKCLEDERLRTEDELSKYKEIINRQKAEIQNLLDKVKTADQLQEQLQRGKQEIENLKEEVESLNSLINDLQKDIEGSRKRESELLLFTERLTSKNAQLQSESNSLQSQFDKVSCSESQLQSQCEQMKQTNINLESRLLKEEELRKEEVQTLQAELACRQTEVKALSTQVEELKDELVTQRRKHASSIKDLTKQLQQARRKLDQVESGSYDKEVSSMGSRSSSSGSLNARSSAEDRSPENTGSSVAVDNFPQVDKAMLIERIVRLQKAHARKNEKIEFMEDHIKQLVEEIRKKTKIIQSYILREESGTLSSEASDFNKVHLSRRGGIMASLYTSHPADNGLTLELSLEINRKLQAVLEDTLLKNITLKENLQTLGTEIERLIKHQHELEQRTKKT
inactive: [1] 0.031 | [2] 0.085 | [3] 0.055 | [4] -0.016 | [5] 0.105
